Values joined by “and” are separate entries in the source; they are usually repeats but may differ in a detail not shown here. Equal values may be shown once. Records with an inconclusive call do not appear. Active and inactive are the calls of the source. Unless noted, the call rests on the fitted dose curve; in most records, active means well fitted curve in the direction sought with a large enough effect; inconclusive means small, poorly fitted or top-dose-only effect, or another doubt; inactive means no such curve, though single readings can be large; an effect the other way counts as inactive or inconclusive.
Assays:
[1] = molecular target: Protein phosphatase 1D (Homo sapiens) (UniProt O15297); experiment: Rhodamine-PBP qHTS Assay for Modulators of WT P53-Induced Phosphatase 1 (WIP1) (AID 1347425)
Protein phosphatase 1D (Homo sapiens), sequence (O15297 whole entry, looked up): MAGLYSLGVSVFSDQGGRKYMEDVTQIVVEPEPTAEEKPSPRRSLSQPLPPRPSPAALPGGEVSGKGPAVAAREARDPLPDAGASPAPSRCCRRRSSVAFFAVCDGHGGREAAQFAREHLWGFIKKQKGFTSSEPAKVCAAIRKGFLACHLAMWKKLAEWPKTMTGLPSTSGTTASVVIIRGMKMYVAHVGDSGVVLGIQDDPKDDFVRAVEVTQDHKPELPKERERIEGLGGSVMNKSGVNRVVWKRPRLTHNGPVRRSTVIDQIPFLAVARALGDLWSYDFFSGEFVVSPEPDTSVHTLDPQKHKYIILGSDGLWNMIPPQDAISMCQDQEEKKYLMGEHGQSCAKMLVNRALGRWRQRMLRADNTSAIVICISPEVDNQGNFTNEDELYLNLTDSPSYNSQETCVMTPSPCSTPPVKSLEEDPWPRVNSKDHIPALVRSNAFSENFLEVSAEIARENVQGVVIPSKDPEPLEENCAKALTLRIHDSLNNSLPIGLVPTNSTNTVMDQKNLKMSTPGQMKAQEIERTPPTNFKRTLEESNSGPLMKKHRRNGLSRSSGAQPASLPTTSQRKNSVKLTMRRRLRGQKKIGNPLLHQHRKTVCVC
How it was run: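 5 nM WIP1 + 10 uM Rh-PBP, 50 mM Tris pH 7.5, 30 mM MgCl2, 1 mM TCEP, 0.1 mM EGTA, BSA; cpds pinned, 1 hr RT; + 10 uM phosphopeptide; fluorescence 1-min reads x 11 min; delta = f1 - f0.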

[2] = Primary qHTS for inhibitors of La Crosse Virus (LACV) - induced cell death in SH-SY5Y cells (AID 1508616);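 further: top concentration of the series differs between compounds; higher means more rescue of cells from virus-induced death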
How it was run: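 Luminescent ATP readout (ATPLite 1step, 5 min room temperature) measured rescue from LACV-induced death after 6 days of infection at 0.01 MOI; normalized to infected DMSO wells and uninfected DMSO wells.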

[3] = molecular target: Calcium and integrin-binding protein 1 (Homo sapiens) (UniProt Q99828); experiment: Primary qHTS for Identification of Calcium Integrin Binding Protein 1 (CIB1) Competitor (AID 1508620); further: potency means the concentration at half of the fitted maximal effect
Calcium and integrin-binding protein 1 (Homo sapiens), sequence (Q99828 whole entry, looked up): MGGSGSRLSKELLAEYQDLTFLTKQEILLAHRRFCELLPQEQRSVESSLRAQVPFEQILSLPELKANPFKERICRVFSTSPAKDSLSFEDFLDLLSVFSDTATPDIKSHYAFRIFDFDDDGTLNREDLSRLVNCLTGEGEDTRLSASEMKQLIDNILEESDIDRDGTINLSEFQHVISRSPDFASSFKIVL
How it was run: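 Fluorescence polarization competition: CIB1-GST (1 uM final) preincubated with compound 15 min at room temperature, then FITC-labeled alphaIIb peptide (100 nM final) added for another 15 min. Polarization read at Ex 480/Em 540.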

[4] = Primary qHTS for small molecule stabilizers of the endoplasmic reticulum resident proteome: Secreted ER Calcium Modulated Protein (SERCaMP) assay (AID 1508630)
How it was run: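 GLuc-SERCaMP-expressing SH-SY5Y cells, pretreated 16 h with compound, are challenged with thapsigargin to empty ER calcium stores; after 4 h, coelenterazine is added directly to the medium and luminescence is imaged.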

[5] = A High-Content qHTS Against Drug Library for the Identification of Small Molecules that Inhibit DYT1 Early Onset Primary Dystonia-Associated Cell Pathology (AID 1645839; calls by dose curve; further: series mostly up to about 46 µM)
How it was run: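 Readout: %pathology, the punctate EGFP-TorsinA distribution from imaging, as the primary channel and cell count as the toxicity counterscreen. HEK293 Flp-In cells expressing delE TorsinA were induced with tetracycline and treated with compound for 48 h.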

[6] = molecular target: Cytochrome P450 2D6 (Homo sapiens) (UniProt P10635); experiment: Cytochrome P450 family 2 subfamily D member 6 (CYP2D6) small molecule antagonists: luciferase biochemical (cell-free) qHTS assay (AID 1645840; active means well fitted curve in the direction sought with a large enough effect in the repeat runs; an effect the other way counts as inactive or inconclusive; further: nearly all actives have a fitted effect of over 55% in size; further: potency means the concentration at half of the fitted maximal effect)
Cytochrome P450 2D6 (Homo sapiens), sequence (P10635 whole entry, looked up): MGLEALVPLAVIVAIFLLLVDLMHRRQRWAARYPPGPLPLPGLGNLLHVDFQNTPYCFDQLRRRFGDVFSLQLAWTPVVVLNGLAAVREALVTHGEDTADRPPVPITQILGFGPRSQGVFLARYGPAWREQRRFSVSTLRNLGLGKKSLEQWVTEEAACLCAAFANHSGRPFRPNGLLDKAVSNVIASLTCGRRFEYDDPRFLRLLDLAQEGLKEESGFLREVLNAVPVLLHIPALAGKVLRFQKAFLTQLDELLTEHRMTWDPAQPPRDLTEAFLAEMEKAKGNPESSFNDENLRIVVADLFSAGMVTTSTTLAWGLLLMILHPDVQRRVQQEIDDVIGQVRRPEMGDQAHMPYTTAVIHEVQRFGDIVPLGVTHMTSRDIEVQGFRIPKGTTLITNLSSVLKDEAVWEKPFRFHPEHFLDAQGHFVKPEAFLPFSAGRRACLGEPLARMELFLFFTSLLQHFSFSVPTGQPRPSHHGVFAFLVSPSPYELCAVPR
How it was run: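 P450-Glo luminescent screen: recombinant CYP2D6 enzyme–proluciferin substrate mix preincubated with compound 10 min at room temperature, then NADPH regeneration added for 1 h at room temperature. Detection reagent added for 20 min; luciferin light read as relative luminescence units.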

[7] = molecular target: Cytochrome P450 2C9 (Homo sapiens) (UniProt P11712); experiment: Cytochrome P450 family 2 subfamily C member 9 (CYP2C9) small molecule antagonists: luciferase biochemical (cell-free) qHTS assay (AID 1645842; active means well fitted curve in the direction sought with a large enough effect in the repeat runs; an effect the other way counts as inactive or inconclusive; further: nearly all actives have a fitted effect of over 55% in size; further: potency means the concentration at half of the fitted maximal effect)
Cytochrome P450 2C9 (Homo sapiens), sequence (P11712 whole entry, looked up): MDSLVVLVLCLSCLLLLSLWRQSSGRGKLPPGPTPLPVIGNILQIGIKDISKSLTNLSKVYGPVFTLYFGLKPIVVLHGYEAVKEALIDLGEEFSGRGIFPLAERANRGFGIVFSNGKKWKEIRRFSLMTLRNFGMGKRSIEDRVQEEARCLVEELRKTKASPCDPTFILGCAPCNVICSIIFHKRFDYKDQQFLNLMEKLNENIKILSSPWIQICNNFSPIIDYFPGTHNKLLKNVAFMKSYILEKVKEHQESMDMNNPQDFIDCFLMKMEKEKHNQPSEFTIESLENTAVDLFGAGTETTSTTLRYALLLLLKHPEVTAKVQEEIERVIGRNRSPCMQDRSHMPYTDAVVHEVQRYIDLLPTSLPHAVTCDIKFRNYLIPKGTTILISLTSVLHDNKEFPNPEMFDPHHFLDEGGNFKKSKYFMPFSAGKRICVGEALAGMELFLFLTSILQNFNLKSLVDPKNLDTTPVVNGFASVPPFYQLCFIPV
How it was run: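 Luminescence, after 20 min with luciferin detection reagent, reflected CYP2C9 turnover during a 1 h NADPH-driven reaction at 37C. Enzyme-substrate mix contained 0.4% bovine serum albumin and was preincubated with compound 10 min at room temperature.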

[8] = Primary qHTS for inhibitors of nuclear receptor binding SET domain protein 2 (NSD2) in an isogenic RCH-ACV NSD2 p.E1099K mutant (9B) (AID 1645876); further: nearly all actives have a fitted effect of over 70% in size; further: potency means the concentration at half of the fitted maximal effect
[9] = Primary qHTS for inhibitors of nuclear receptor binding SET domain protein 2 (NSD2) in an RCH-ACV wild type WT cells (2C) (AID 1645877); further: nearly all actives have a fitted effect of over 70% in size; further: potency means the concentration at half of the fitted maximal effect
[10] = Validation qHTS assay for inhibitors of Activation Induced Cytidine Deaminase (AID): UDG Counterscreen signal (AID 1347427)
How it was run: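 Counterscreen read of UDG activity (2 U/mL, 4/3x) in the FRET deamination format with AID (1 uM, 4/3x), DJC20/DJC23 substrates (250 nM, 4x), 4 h at room temperature. NaOH stop, fluorescence at 560 ex/665 em.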

[11] = molecular target: Single-stranded DNA cytosine deaminase (Homo sapiens) (UniProt Q9GZX7); experiment: Validation qHTS assay for inhibitors of Activation Induced Cytidine Deaminase (AID): AID signal (AID 1347429)
Single-stranded DNA cytosine deaminase (Homo sapiens), sequence (Q9GZX7 whole entry, looked up): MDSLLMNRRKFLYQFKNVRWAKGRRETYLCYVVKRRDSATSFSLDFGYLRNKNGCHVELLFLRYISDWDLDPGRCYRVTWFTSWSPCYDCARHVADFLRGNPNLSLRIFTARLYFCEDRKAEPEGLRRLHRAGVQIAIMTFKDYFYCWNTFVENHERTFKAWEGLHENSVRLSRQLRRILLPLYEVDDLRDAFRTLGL
How it was run: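 AID and UDG were combined and compounds added at final up to 114 uM, then DJC20/DJC23 FRET substrate was added for 4 hr at room temperature. NaOH was then added for 30 min before fluorescence was read at 540/590 nm.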

[12] = molecular target: Calcium and integrin-binding protein 1 (Homo sapiens) (UniProt Q99828); experiment: Validation qHTS for Identification of Calcium Integrin Binding protein 1 (CIB1) Competitor (AID 1508618)
How it was run: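 Displacement of FITC-alphaIIb peptide (100 nM) from CIB1-GST (1 uM) is monitored by polarization in quantitative HTS format; buffer carries 5 mM CaCl2 and 125 mM NaCl at pH 7.4, incubations are at room temperature.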

Papain (Carica papaya) = Papain (Carica papaya) (UniProt P00784); experiment: Primary qHTS assay for inhibitors of the protease papain (AID 1645873);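 further: papain turnover of Z-FR-AMC read as the AMC fluorescence gain over 10 min; series mostly up to about 50 µM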
Papain (Carica papaya), sequence (P00784 whole entry, looked up): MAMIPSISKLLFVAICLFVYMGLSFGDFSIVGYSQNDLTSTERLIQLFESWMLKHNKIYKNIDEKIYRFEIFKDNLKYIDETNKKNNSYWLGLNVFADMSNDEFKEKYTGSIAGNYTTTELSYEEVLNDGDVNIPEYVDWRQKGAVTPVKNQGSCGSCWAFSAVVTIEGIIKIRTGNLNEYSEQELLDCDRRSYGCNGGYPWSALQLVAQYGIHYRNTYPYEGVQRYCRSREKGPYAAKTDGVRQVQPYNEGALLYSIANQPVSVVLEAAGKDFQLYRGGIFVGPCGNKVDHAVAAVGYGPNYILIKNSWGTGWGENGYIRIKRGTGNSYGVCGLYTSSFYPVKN

[13] = Counterscreen qHTS for small molecule stabilizers of the endoplasmic reticulum resident proteome: GLuc-NoTag assay (AID 1508627);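 further: SH-SY5Y cells given compound then 100 nM thapsigargin to empty ER calcium; series mostly up to about 76 µM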
How it was run: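 SH-SY5Y cells stably expressing constitutively secreted GLuc (no SERCaMP tag) were pre-incubated 5 h, treated with compound for 19 h, then 100 nM thapsigargin for 4 h at 37C; medium GLuc read by coelenterazine luminescence.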

[14] = Confirmatory qHTS for small molecule stabilizers of the endoplasmic reticulum resident proteome: Secreted ER Calcium Modulated Protein (SERCaMP) assay (AID 1508628);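 further: SH-SY5Y cells given compound 16 h then thapsigargin 100 nM for 4 h; series mostly up to about 76 µM; nearly all actives have a fitted effect of over 40% in size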
How it was run: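 We seeded SH-SY5Y-GLuc-SERCaMP cells, added compounds (three concentrations in the primary run, eleven up to 76.6 uM in confirmation), incubated 16 h, depleted ER calcium with thapsigargin, and read luciferase 4 h later.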

[15] = molecular target: Cytochrome P450 3A4 (Homo sapiens) (UniProt P08684); experiment: Cytochrome P450 family 3 subfamily A member 4 (CYP3A4) small molecule antagonists: luciferase qHTS assay (AID 1645841; active means well fitted curve in the direction sought with a large enough effect in the repeat runs; an effect the other way counts as inactive or inconclusive; further: nearly all actives have a fitted effect of over 45% in size)
Cytochrome P450 3A4 (Homo sapiens), sequence (P08684 whole entry, looked up): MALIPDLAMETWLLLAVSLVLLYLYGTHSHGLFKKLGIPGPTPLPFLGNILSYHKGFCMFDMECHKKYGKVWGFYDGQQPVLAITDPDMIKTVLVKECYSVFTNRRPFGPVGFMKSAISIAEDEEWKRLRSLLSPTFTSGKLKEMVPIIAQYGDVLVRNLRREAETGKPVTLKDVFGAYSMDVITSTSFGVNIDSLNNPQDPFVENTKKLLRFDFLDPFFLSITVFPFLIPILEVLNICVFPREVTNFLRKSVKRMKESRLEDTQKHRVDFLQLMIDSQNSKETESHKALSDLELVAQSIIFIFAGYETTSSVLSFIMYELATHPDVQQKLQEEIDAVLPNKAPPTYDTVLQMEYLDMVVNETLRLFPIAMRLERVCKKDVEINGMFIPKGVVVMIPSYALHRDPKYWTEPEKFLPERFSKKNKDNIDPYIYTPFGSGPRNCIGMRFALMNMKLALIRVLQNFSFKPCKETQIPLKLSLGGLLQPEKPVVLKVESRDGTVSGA
How it was run: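 P450-Glo CYP3A4 enzyme with proluciferin substrate was preincubated with DMSO-dissolved compounds for 10 min at room temperature. NADPH regeneration solution started a 1 h reaction. Detection reagent stopped it, and luminescence was read after 20 min.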

[16] = molecular target: N-terminal Xaa-Pro-Lys N-methyltransferase 1 (Homo sapiens) (UniProt Q9BV86); experiment: Confirmatory qHTS for Inhibitors of N-terminal methyltransferase 1 (NTMT1): MTaseGlo Assay (AID 1645874);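 further: luminescence from SAH made as NTMT1 methylates SPKRIA peptide using SAM; series mostly up to about 100 µM; nearly all actives have a fitted effect of over 65% in size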
N-terminal Xaa-Pro-Lys N-methyltransferase 1 (Homo sapiens), sequence (Q9BV86 whole entry, looked up): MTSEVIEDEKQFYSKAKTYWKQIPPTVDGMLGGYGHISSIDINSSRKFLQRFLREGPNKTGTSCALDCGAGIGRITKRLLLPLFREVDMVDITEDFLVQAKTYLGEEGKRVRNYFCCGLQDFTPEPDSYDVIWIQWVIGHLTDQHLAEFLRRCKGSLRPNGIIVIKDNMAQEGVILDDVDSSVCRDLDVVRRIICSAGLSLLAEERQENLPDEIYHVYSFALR
How it was run: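 Preincubation of NTMT1 (125 nM) plus SAM (100 uM) with test compounds lasted 15 min; methylation of 1 uM SPKRIA then proceeded 30 min in the dark at room temperature. Luciferase signal reported SAH produced.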

[17] = molecular target: Calcium and integrin-binding protein 1 (Homo sapiens) (UniProt Q99828); experiment: Confirmatory qHTS for Identification of Calcium Integrin Binding Protein 1 (CIB1) Competitor (AID 1508617); further: potency means the concentration at half of the fitted maximal effect; nearly all actives have a fitted effect of over 65% in size
How it was run: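 Confirmatory qHTS measures displacement of a FITC-alphaIIb peptide (100 nM) from CIB1-GST (1 uM) by fluorescence polarization. Calcium-containing HEPES buffer, pH 7.4; two 15 min room-temperature incubations.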

Measured: Potency

OC[C@@H](O)[C@H](O)[C@H](O)[C@@H](O)CO
inactive: [1] | [2] | [3] | [4] | [5] | [6] | [7] | [8] | [9]

CCN(CC)C(=O)c1ccc(O)c(OC)c1
not listed: [13] | [14] | [15] | [16] | [17]
inactive: all other assays above

CC(=O)c1ccc(S(=O)(=O)NC(=O)NC2CCCCC2)cc1
not listed: [7] | [13] | [14] | [15] | [16] | [17]
inactive: all other assays above

Cc1cccc(C)c1OCC(C)N (configuration not stated)
active: [6] 13.8 µM and 21.3 µM
not listed: [3] | [12] | [13] | [14] | [15] | [16] | [17]
inactive: all other assays above

CN(C)CCC(c1ccccc1)c1ccccn1 (configuration not stated)
not listed: [6] | [15] | [16] | [17]
inactive: all other assays above

COc1ccc2cccc(CCNC(C)=O)c2c1
inactive: [1] | [2] | [3] | [5] | [8] | [9]

O=C1NCC2(CCN(CCc3ccccc3)CC2)O1
not listed: [6] | [13] | [14] | [16] | [17]
inactive: all other assays above

O=c1c(-c2ccc(O)cc2)coc2cc(O)ccc12
inactive: [2] | [3] | [4] | [6] | Papain (Carica papaya) | [16]
active: [7] 0.213 µM

COc1ccc(Cc2ccc(NC(N)=O)cc2)cc1-c1cccc(Cl)c1
inactive: [3]

Nc1ncnc2c1ncn2[C@@H]1O[C@@H](CO)[C@H](O)[C@H]1O
inactive: [3]

Clc1ccc(C(c2ccc(Cl)cc2)n2cc[n+](CC(OCc3ccc(Cl)cc3Cl)c3ccc(Cl)cc3Cl)c2)cc1 (configuration not stated)
inactive: [10] | [11] | [2] | [12] | [3] | [4] | Papain (Carica papaya)
active: [8] 5.25 µM | [9] 5.25 µM

CCN(CC)CCOc1ccc(C(=C(Cl)c2ccccc2)c2ccccc2)cc1
inactive: [3]

C=C1C(=O)[C@@]23C(CC[C@@H]1[C@H]2O)[C@@]12CO[C@]3(O)[C@@H](O)[C@@H]1C(C)(C)CC[C@@H]2O (some centres not stated)
active: [17] 25.1 µM | [3] 44.7 µM | [8] 2.35 µM | [9] 1.48 µM
inactive: [4]
